HT1080NT lethal = qHTS for induction of synthetic lethality in tumor cells producing 2HG: qHTS for the HT-1080-NT fibrosarcoma cell line; HT-1080-NT fibrosarcoma viability, CellTiter-Glo ATP luminescence, 48 h; Potency, µM (top dose mostly 46.1 µM), for inactives: at the highest dose activity, negative = less viability, hits mostly cytotoxic; hit rate 1.6% among 360,000;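 further: NT is the 2HG producing partner of a matched IDH1 knockdown line; potency means the concentration at half of the fitted maximal effect; 0% = DMSO-treated cells and -100% = media-only wells without cells; nearly all actives have a fitted effect of over 55% in size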
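Toxicity toward the 2HG-producing NT line was scored as %Activity, normalised to DMSO and no-cell wells, from CellTiter-Glo luminescence after 48 hours' treatment.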
HepG2 tox = qHTS for Inhibitors of TGF-b: Cytotox Counterscreen. Potency, µM (highest dose often 46.1 µM), inactives show at the top dose activity change, negative = cytotoxicity, hits mostly cytotoxic. HepG2 CAGA-GFP viability, ATP luminescence, 18 h. AID 588856, 2011. hit rate 0.76% among 410,000; further: potency means the concentration at half of the fitted maximal effect
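HepG2 CAGA-GFP cells (1000/well, DMEM with 1% FBS) received compound, then TGF-beta at 500 pg/mL final, and were incubated 18 hours at 37 degrees C. Viability was read by CellTiter-Glo luminescence. Media-only wells were set as complete cell-killing and DMSO as no toxicity.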
HT1080 IDH1KD tx = qHTS for induction of synthetic lethality in tumor cells producing 2HG: qHTS for the HT-1080-IDH1KD cell line; HT-1080 IDH1 knockdown viability, ATP luminescence, 48 h; hit rate 2% among 360,000; Potency, µM (top dose mostly 46.1 µM), for inactives: top-dose activity, negative = toxicity, most hits filed as cytotoxic;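 further: potency means the concentration at half of the fitted maximal effect; 0% = DMSO wells and -100% = cell-free medium wells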
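HT-1080-IDH1KD cells (IDH1 knocked down), 750/well in RPMI with 5% FBS, treated with compound 48 h at 37 degrees C. Viability by CellTiter-Glo luminescence, normalised to DMSO and no-cell wells; concentration-response curves classed.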
IL1B secr inh = qHTS for Inhibitors of Inflammasome Signaling: IL-1-beta AlphaLISA Primary Screen; THP-1 LPS/ATP IL-1B secretion, AlphaLISA, 16 h; active compounds read low; activity change, % at 57.5 µM; hit rate 4.7% among 360,000; in the data active means activity change below about -50%; inconclusive means mostly about -30% to -49%; further: on the % scale 0 is the no-effect control and ±100 the full control effect
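THP-1 cells pretreated 1 hr with compounds (up to 57.5 uM final), then stimulated with LPS (250 ng/mL final) plus ATP (1.25 mM final); secreted IL-1B measured by AlphaLISA after 16 hr, decreased signal indicating inhibition.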
TGFb inhibitor = qHTS for Inhibitors of TGF-b; HepG2 CAGA-GFP TGF-b/SMAD3 reporter, GFP fluorescence, 18 h; TGF-beta stimulated, 500 pg/mL final; Potency, µM (series often up to 46.1 µM), inactives show at the highest dose activity, negative = inhibition, hits mostly inhibitors; hit rate 1.2% among 410,000; further: potency means the concentration at half of the fitted maximal effect; on the % scale 0 is the no-effect control and ±100 the full control effect; nearly all actives have a fitted effect of over 65% in size
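HEPG2 CAGA-GFP cells (1000/well, DMEM with 1% FBS) were pre-incubated 2 h at 37 degrees C, given compound by pin tool, then stimulated with TGF-beta at 500 pg/mL final for 18 h before per-cell GFP fluorescence imaging.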
Giardia kill = Small Molecules that selectively kill Giardia lamblia: qHTS; Giardia lamblia trophozoite viability; activity change, % at 7.66 µM, hits read low; hit rate 0.15% among 340,000; AID 540267, 2011; in the data active means activity change below about -80%; inconclusive means between about -30% and that limit;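 further: parasites exposed to compound for two days anaerobically before the ATP read; on the % scale 0 is the no-effect control and ±100 the full control effect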
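Giardia trophozoites, 100 cells per well, were exposed to compounds for 48 hrs at 37 deg C under anaerobic conditions; viability was then read as ATP content by bioluminescence after 15-30 min at room temperature.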
Numbers without * were called inactive; u = inconclusive; x = no result shown; [ ] = remark or other dose. Sampled rows, rich in hits. Any-hit rate of the full collection: about 6.5%. Unless noted, the call rests on the fitted dose curve; in most records, active means well fitted curve in the direction sought with a large enough effect; inconclusive means small, poorly fitted or top-dose-only effect, or another doubt; inactive means no such curve, though single readings can be large; an effect the other way counts as inactive or inconclusive.

SMILES	HT1080NT lethal	HepG2 tox	HT1080 IDH1KD tx	IL1B secr inh	TGFb inhibitor	Giardia kill
O=C(CCl)N=c1sccn1Cc1ccc(Cl)cc1Cl	5.8µM*	13µM*	3.3µM*	-97*	u	6
CC(C)(C)n1ncc2c(=O)n(CC(=O)NCc3ccc(F)cc3)cnc21	u	1%	13µM*	37	20%	-8
N#C/C(=N\Nc1ccc(S(=O)(=O)N2CCOCC2)cc1)C(N)=S	-21%	-10%	-15%	-7	-22%	19
Fc1ccc(Nc2nc(SCc3cccc(F)c3)nc3ccccc23)cc1	x	13µM*	x	x	u	x
CCOc1cc(N2CCOCC2)c(OCC)cc1NC(=O)c1cc(S(=O)(=O)N2CCOCC2)ccc1Cl	3%	3%	-3%	3	u	11
CSCCC(NC(=O)c1cc(S(=O)(=O)N2CCOCC2)ccc1F)c1nc2ccccc2[nH]1 (stereo not drawn)	3%	6%	4%	-1	3%	-9
CC(NC(=O)COC(=O)c1ccc(N(C)C)cc1)c1ccccc1 (stereo not drawn)	-21%	-13%	18µM*	7	-24%	-12
COc1ccccc1-c1cc(NC=O)c2ncc(-c3cccc(C(C)=O)c3)n2c1	u	-41%	u	5	-26%	x
CCOC(=O)c1nnc(-c2ccc(C)cc2)nc1Sc1ccc(Cl)cc1	4%	-3%	-1%	5	u	-12
COc1cc(NC(=O)c2cc(Cl)nnc2Cl)cc(OC)c1OC	-6%	-25%	-16%	u	3%	-9
S=c1[nH]c2ccccc2n1Cc1ccccc1	-14%	-9%	-18%	-16	-9%	15
COc1ccc(CNCCC2(Cc3ccccc3)CC(C)N(C)CC2C)cc1OC (stereo not drawn)	-26%	-45%	u	-61*	-2%	35
COc1cc(C(=O)Nc2ccc3nc(N4CCN(C)CC4)cc(C)c3c2)cc(OC)c1OC	u	-31%	u	-5	1%	-5
COc1ccccc1NC(=O)CSc1nc2c(sc3ccccc32)c(=O)n1CCN(C)C	-3%	-3%	-21%	-80*	-10%	2
Cc1c(C(=O)N2CCCCC2C)sc2ncnc(N3CCc4ccccc4C3)c12 (stereo not drawn)	8%	-14%	-6%	-97*	-25%	2
CCC1CN(C(=O)NCc2ccc(C)cc2)c2cc(Cl)ccc2O1 (stereo not drawn)	-6%	-1%	0%	-26	u	-2
CC(C)N1C(=O)C(Cc2nc3ccccc3c(=O)n2-c2ccccc2)c2ccccc21 (stereo not drawn)	-7%	-27%	-6%	-1	-3%	-11
NC(=O)CN1C(=O)C(O)(CC(=O)/C=C\C=C\c2ccccc2)c2ccccc21 (stereo not drawn)	2%	-12%	-1%	-86*	2%	-4
O=C(c1ccc(CSc2nc3ccncc3n2Cc2ccccc2F)cc1)N1CCCCCC1	x	-13%	x	x	u	x
CCOCCCn1c(SCC(=O)Nc2ccc(C(N)=O)cc2)nc2ccccc2c1=O	-1%	5%	u	5	7%	-7
Cc1ccc(C(=O)COC(=O)CSc2cccc3cccnc23)c(C)c1	-8%	-49%	-27%	-88*	u	0
NC(Cc1ccc(F)cc1)c1csc(Nc2nccc(C(F)(F)F)n2)n1 (stereo not drawn)	23µM*	-112%	15µM*	-59*	u	x
CCOC(=O)c1ccc(Nc2ncnc3c2cnn3C)cc1	-5%	-21%	16%[9.24 µM]	-14	1%	-10
COc1ccccc1Cc1c(-c2ccc(OC)c(OC)c2)nc2ccc(Br)cn12	u	-2%	18µM*	-8	u	x
COc1ccc(NC(=S)NCCC(c2ccccc2)c2ccccc2)c(OC)c1	-20%	-21%	22µM*	0	u	-11
CCCCNc1nc(N)nc(-c2cc(Cl)ccc2O)n1	-11%	-55%	0%	-84*	u	-6
O=C(CCc1ccccc1)N/N=C/c1cc(Br)ccc1O	u	-22%	u	20	u	-3

Screening data: PubChem BioAssay, National Center for Advancing Translational Sciences (NCATS)
